Screening data: PubChem BioAssay, National Center for Advancing Translational Sciences (NCATS)
This is a sample that favours compounds with a hit; in the whole collection about 0.41% have one here.
GAA glycogen mod = qHTS Assay for Inhibitors and Activators of Human alpha-Glucosidase Cleavage of Glycogen; Lysosomal alpha-glucosidase (Homo sapiens), P10253; recombinant GAA, glycogen substrate, Amplex Red glucose oxidase fluorescence; Potency, µM (series often up to 76.4 µM), for inactives: at the highest dose activity change, negative = inhibition, hits mostly inhibitors; 300,000 tested, 0.38% active; AID 2100, 2009;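 also: potency is read from the fitted curve at half-maximal effect; 0% = full enzyme reaction and -100% = no-enzyme basal signal; the screen sought inhibitors and activators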
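Recombinant human enzyme (4 nM); glycogen substrate; 37 C, 40 min, pH 5.0. Readout: coupled glucose oxidase/Amplex Red fluorescence.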
GAA inhib = qHTS Assay for Inhibitors of Human alpha-Glucosidase as a Potential Chaperone Treatment of Pompe Disease; purified human GAA, 4-MU-alpha-glucoside fluorescence; Potency, µM (doses to about 76.9 µM), for the others: at the highest dose activity change, negative = inhibition, hits mostly inhibitors; AID 1466, 2008; Lysosomal alpha-glucosidase (Homo sapiens), P10253; 200,000 tested, 0.005% active;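 also: potency is read from the fitted curve at half-maximal effect; plate controls were uninhibited enzyme wells for no effect and no-enzyme background for full effect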
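qHTS format, compound range up to 77 uM. Human lysosomal enzyme at 4 nM, 400 uM 4-MU glucoside substrate, pH 5.0, 20 min room temperature; fluorescence after alkaline stop gives activity normalized to controls.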
GLA inh pH 4.5 = qHTS Assay for Inhibitors of Human alpha-Galactosidase at pH 4.5; Alpha-galactosidase A (Homo sapiens), P06280; purified enzyme, 4-MU-alpha-Gal fluorescence, pH 4.5; activity change, negative = inhibition, % at 105 µM; 230,000 tested, under 10 active; AID 1467, 2008;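 also: 0% = full activity with enzyme and -100% = basal without enzyme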
Target sequence (P06280 whole entry, looked up): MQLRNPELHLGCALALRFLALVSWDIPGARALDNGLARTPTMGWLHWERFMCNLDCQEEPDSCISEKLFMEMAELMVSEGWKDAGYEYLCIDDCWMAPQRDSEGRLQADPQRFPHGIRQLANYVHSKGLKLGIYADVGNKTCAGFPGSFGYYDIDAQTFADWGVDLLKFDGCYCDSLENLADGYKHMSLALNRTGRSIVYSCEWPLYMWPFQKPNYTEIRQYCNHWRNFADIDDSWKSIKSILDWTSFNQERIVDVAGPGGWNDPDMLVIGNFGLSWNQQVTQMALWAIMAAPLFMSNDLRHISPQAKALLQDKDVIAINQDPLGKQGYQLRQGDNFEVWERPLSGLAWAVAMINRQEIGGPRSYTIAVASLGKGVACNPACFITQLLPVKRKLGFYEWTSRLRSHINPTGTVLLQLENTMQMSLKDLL
aGlu spleen mod = qHTS Assay for Inhibitors and Activators of Human alpha-Glucosidase From Spleen Homogenate; human spleen homogenate, 4-MU-alpha-glucoside fluorescence; Potency, µM (titrated, usually from 79.9 µM), for inactives: at the highest dose activity change, negative = inhibition, most hits filed as inhibitors; 240,000 tested, 0.006% active; AID 2112, 2009;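 also: potency is read from the fitted curve at half-maximal effect; 0% = enzyme with vehicle and -100% = no enzyme basal signal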
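Human spleen homogenate (1 ug) with 4-methylumbelliferyl-alpha-D-glucopyranoside (1 mM final) in 50 mM citrate/phosphate pH 5.0, 0.01% Tween-20; 40 min at 37 C. Stopped at pH 10; 4-MU fluorescence Ex 365/Em 440 nm; AC50 by Hill fit.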
aGal spleen mod = qHTS Assay for Inhibitors and Activators of Human alpha-Galactosidase From Spleen Homogenate; Alpha-galactosidase A (Homo sapiens), P06280; human spleen homogenate, 4MU-alpha-Gal fluorescence, 40 min; Potency, µM (top dose mostly 80 µM), inactives show top-dose activity change, negative = inhibition, actives largely listed as inhibitors; 240,000 tested, 0.008% active; AID 2107, 2009;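 also: potency is read from the fitted curve at half-maximal effect; 0% = enzyme with vehicle and -100% = no enzyme basal signal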
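Inhibition or activation of alpha-galactosidase in human spleen homogenate is scored by 4-MU fluorescence after 40 min at 37C, pH 5.0, with 1 mM substrate. AC50s come from concentration-response fitted to the Hill equation.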
N370S GC = qHTS Assay for Inhibitors and Activators of N370S glucocerebrosidase as a Potential Chaperone Treatment of Gaucher Disease. Lysosomal acid glucosylceramidase (Homo sapiens), P04062. N370S GC spleen homogenate, 4MU-glucoside fluorescence. Potency, µM (top dose mostly 59.4 µM), for the others: top-dose activity change, negative = inhibition, hits mostly inhibitors. 330,000 tested, 0.092% active;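 also: potency is read from the fitted curve at half-maximal effect; 0% = full enzyme activity and -100% = no enzyme basal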
Starred values were filed as active, the others as inactive; ? = inconclusive; / = no result given; [ ] = dose if it differs, or a comment. Calls follow the shape of the dose curve; as a rule, active = well fitted curve in the direction sought with a large enough effect; inconclusive = small, poorly fitted or top-dose-only effect, or another doubt; inactive = no such curve, though single readings can be large; an effect the other way counts as inactive or inconclusive.

SMILES	GAA glycogen mod	GAA inhib	GLA inh pH 4.5	aGlu spleen mod	aGal spleen mod	N370S GC
CCOC(=O)c1ccc(Nc2nc(C)cc(C)n2)cc1	-7.2%	/	/	/	/	0.5%
O=C(Nc1cccc(-c2nc3cccnc3s2)c1)c1cccc(Br)c1	13.5%[76.3 µM]	/	/	/	/	/
Oc1ccc(/C=N/Nc2ccc(C(F)(F)F)cn2)cc1	22.4µM*	-9.6%	-11.5	-4.6%	12.8%	-1.2%
O=C(/C=C/Nc1ccccc1)c1ccccc1	9.1%	1.4%	1.4	2.6%	1.1%	-2.0%
C(=N\Nc1ccc2ccccc2n1)/c1ccc2c(c1)OCCO2	-28.5%	?	-3.6	-1.5%	-3.7%	-0.2%
CCNC(=O)C1CCCN(c2nn3cc(-c4ccc(C)cc4)nc3s2)C1 (configuration not stated)	-4.0%[76.3 µM]	/	/	/	/	/
C[C@@]12CC[C@H]3OC(=O)C=C3C1CC[C@@]13CC(CCC12)[C@](CO)(O[C@H]1O[C@H](CO)[C@@H](O)[C@H](O)[C@H]1O)C3 (some centres not stated)	/	/	/	/	/	17.8µM*
N[C@H](C(=O)O)[C@H]1C[C@H]1C(=O)O	/	/	/	-1.2%	0.6%	0.9%
Cc1ccc(C)c(-c2nn(-c3cc(N4CCN(CCO)CC4)ccc3[N+](=O)[O-])c(=O)c3ccccc23)c1	-3.3%	6.8%	-4.2	-2.4%	0.9%	15.8µM*
COC(=O)CSc1cc([N+](=O)[O-])ccc1NC(=O)OC	5.4%	?	4.8	-24.3%	35.5µM*	-2.9%
Cc1[nH]c2ccccc2c1C(=O)CSc1nc2ccccc2c(=O)n1CCCN1CCOCC1	-13.3%	-8.9%	-16.5	-9.4%	-5.9%	10µM*
COc1ccc2c(Sc3ccc(C)cc3)c(C(=O)NCc3ccc(F)cc3)[nH]c2c1	7.3%[76.3 µM]	/	/	/	/	/
Cc1ccc(C)c(S(=O)(=O)Nc2ccc(O)cc2)c1	12.5µM*	-1.4%	-1.8	-4.2%	-2.9%	-4.2%
CC(=O)c1ccc(NC(=O)C2Cc3ccccc3CN2C(=O)c2ccccc2)cc1 (configuration not stated)	-3.8%	3.2%	-11.7	0.7%	4.8%	7.5%
CSCC[C@H](NC(=O)[C@H](CO)NC(=O)[C@H](Cc1ccc(O)cc1)NC(=O)[C@@H](N)CO)C(=O)N[C@@H](CCC(=O)O)C(=O)N[C@@H](Cc1cnc[nH]1)C(=O)N[C@@H](Cc1ccccc1)C(=O)N[C@@H](CCCNC(=N)N)C(=O)N[C@@H](Cc1c[nH]c2ccccc12)C(=O)NCC(=O)N[C@@H](CCCCN)C(=O)N1CCC[C@H]1C(=O)N[C@H](C(=O)NCC(=O)N[C@@H](CCCCN)C(=O)N[C@@H](CCCCN)C(=O)N[C@@H](CCCNC(=N)N)C(=O)N[C@@H](CCCNC(=N)N)C(=O)N1CCC[C@H]1C(=O)N[C@H](C(=O)N[C@@H](CCCCN)C(=O)N[C@H](C(=O)N[C@@H](Cc1ccc(O)cc1)C(=O)N1CCC[C@H]1C(=O)N[C@@H](CC(N)=O)C(=O)NCC(=O)N[C@@H](C)C(=O)N[C@@H](CCC(=O)O)C(=O)N[C@@H](CC(=O)O)C(=O)N[C@@H](CCC(=O)O)C(=O)N[C@@H](CO)C(=O)N[C@@H](C)C(=O)N[C@@H](CCC(=O)O)C(=O)N[C@@H](C)C(=O)N[C@@H](Cc1ccccc1)C(=O)N1CCC[C@H]1C(=O)N[C@@H](CC(C)C)C(=O)N[C@@H](CCC(=O)O)C(=O)N[C@@H](Cc1ccccc1)C(=O)O)C(C)C)C(C)C)C(C)C	/	/	/	-14.2%	-6.5%	1.0%
CN=c1scc(-c2ccc(F)cc2)n1/N=C/c1ccc(O)c(O)c1	5.62µM*	-8.9%	-8.6	-1.3%	7.0%	6.9%
CC(C)[C@@H](OCc1ccccc1)[C@H](C)/C=N\OC[C@@H](O)COCc1ccco1	/	/	/	-0.6%[17.4 µM]	4.1%[17.5 µM]	-24.0%[12.8 µM]
COC(=O)CNC(=O)[C@@]1(C)C=C[C@@H](Cc2ccccc2)N1C(C)=O	/	/	-3.1	6.0%	3.3%	19.8%
O=C(O)c1cc2c(ccc3ccccc32)o1	27.8%	-1.8%	6.0	-11.9%	39.8µM*	?
Oc1ccccc1N=Cc1c(O)ccc2oc3c(c12)CCCC3	5.62µM*	/	-1.7	3.2%	-1.2%	6.6%
CN1CC(O)C2=CC(=O)C(=O)C=C21 (configuration not stated)	/	/	/	10.6%	0.4%	-8.4%
CC(=O)C(=O)O	/	/	/	-5.1%	0.1%	-10.4%
O=C1C2Sc3[nH]c(=O)sc3C(c3ccccc3)C2C(=O)N1c1ccc(Cl)cc1 (configuration not stated)	28.2µM*	2.4%	3.2	-2.1%	1.8%	9.4%
CCOc1cccc(/C=N/NC(=S)Nc2ccccc2[N+](=O)[O-])c1O	2.5%	2.8%	-7.8	-0.1%	-5.8%	2.1%
